High-throughput results (PubChem BioAssay)
ASM inhibitor: blocks human secretory acid sphingomyelinase | P17405 | placental ASM, HMU-PC fluorogenic substrate, 60 min | Potency, µM (titrated, usually from 57.5 µM), for inactives: top-dose activity change, negative = inhibition, most hits filed as inhibitors | hit rate 0.006% among 340,000 | AID 504937; further: potency means the concentration at half of the fitted maximal effect
Target sequence (P17405 47-631 limits assumed): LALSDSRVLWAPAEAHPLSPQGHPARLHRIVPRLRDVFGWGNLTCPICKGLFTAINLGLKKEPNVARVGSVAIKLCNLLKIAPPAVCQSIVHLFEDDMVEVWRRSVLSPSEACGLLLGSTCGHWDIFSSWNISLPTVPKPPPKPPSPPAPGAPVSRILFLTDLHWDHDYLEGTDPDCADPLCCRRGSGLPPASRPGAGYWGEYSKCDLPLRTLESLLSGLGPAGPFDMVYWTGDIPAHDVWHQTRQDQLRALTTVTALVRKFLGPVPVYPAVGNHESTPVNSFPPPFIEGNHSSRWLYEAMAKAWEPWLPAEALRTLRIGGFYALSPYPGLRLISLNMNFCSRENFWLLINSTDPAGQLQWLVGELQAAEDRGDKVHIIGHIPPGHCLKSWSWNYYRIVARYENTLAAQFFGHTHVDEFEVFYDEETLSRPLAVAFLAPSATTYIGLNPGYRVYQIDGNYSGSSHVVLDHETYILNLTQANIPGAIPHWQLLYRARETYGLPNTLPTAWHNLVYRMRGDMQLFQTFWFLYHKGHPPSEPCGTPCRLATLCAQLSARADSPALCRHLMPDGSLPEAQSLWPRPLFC
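Steps: dispense placental human ASM, pin compound, wait 10 min at room temperature, add HMU-PC0 substrate at 9 uM final, incubate 60 min at 37 °C, add stop solution raising pH to 10, read fluorescence.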
DT40 TDP1 CPT: growth inhibition of DT40 Tdp1-/-;hTDP1 cells with camptothecin (screen for TDP1 inhibitors) | Potency, µM (doses to about 46.2 µM), for the others: top-dose activity change, negative = growth inhibition, actives largely listed as inhibitors | AID 686979 | hit rate 12% among 420,000 | chicken DT40 Tdp1-/-;hTDP1 cells + 20 nM CPT, ATP luminescence, 48 h; further: potency means the concentration at half of the fitted maximal effect; on the % scale 0 is the no-effect control and ±100 the full control effect; nearly all actives have a fitted effect of over 55% in size
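Cell growth measured by CellTiter-Glo luminescence after a minimum 48 h, 37 C compound exposure with 20 nM CPT in Tdp1-knockout DT40 cells stably expressing hTDP1, seeded 400/well; qHTS titration format.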
DT40 TDP1 no CPT: qHTS for Inhibitors of human tyrosyl-DNA phosphodiesterase 1 (TDP1): qHTS in cells in absence of CPT. DT40 Tdp1-/- hTDP1 cells, no CPT, ATP luminescence, 48 h. Potency, µM (titrated, usually from 46.2 µM), without a hit: at the top dose activity change, negative = growth inhibition, hits mostly inhibitors. hit rate 15% among 420,000. AID 686978, 2013; further: potency means the concentration at half of the fitted maximal effect; on the % scale 0 is the no-effect control and ±100 the full control effect; nearly all actives have a fitted effect of over 55% in size
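Cells were dispensed at 400 per well, compounds added by pin tool, plates incubated ≥48 hr at 37 °C, then CellTiter-Glo added for 30 min at room temperature before luminescence reading. Line: DT40 Tdp1-/- complemented with hTDP1; camptothecin omitted.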
HepG2 tox: kills HepG2 cells in TGF-b inhibitor counter-screen; HepG2 CAGA-GFP viability, ATP luminescence, 18 h; Potency, µM (highest dose often 46.1 µM), inactives show at the top dose activity change, negative = cytotoxicity, most hits filed as cytotoxic; hit rate 0.76% among 410,000; further: potency means the concentration at half of the fitted maximal effect
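CellTiter-Glo luminescence gave cytotoxicity after 18 hours at 37 degrees C. The cells were HepG2 CAGA-GFP in 1% FBS DMEM, stimulated with 500 pg/mL TGF-beta after compound addition. %Activity was normalised to no-cell wells (complete cell-killing) and DMSO (no toxicity), and curves were fitted and classified.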
TGFb inhibitor: blocks TGF-b signaling; HepG2 CAGA-GFP TGF-b/SMAD3 reporter, GFP fluorescence, 18 h; TGF-beta stimulated, 500 pg/mL final; Potency, µM (titrated, usually from 46.1 µM), inactives show at the highest dose activity, negative = inhibition, actives largely listed as inhibitors; hit rate 1.2% among 410,000; AID 588855; further: potency means the concentration at half of the fitted maximal effect; on the % scale 0 is the no-effect control and ±100 the full control effect; nearly all actives have a fitted effect of over 65% in size
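Inhibition was scored as loss of TGF-beta-induced (500 pg/mL final, 18 hours, 37 degrees C) GFP in HEPG2 cells carrying a CAGA-GFP reporter, in DMEM with 1% FBS. Well GFP was summed per cell; Activity was normalised to unstimulated and stimulated DMSO wells, then concentration-response fitting.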
IL1B secr inh: inhibitors of inflammasome signaling (IL-1 beta secretion); activity change, % at 57.5 µM; THP-1 LPS/ATP IL-1B secretion, AlphaLISA, 16 h; stronger effect = lower value; hit rate 4.7% among 360,000; AID 743279; in the data active means activity change below about -50%; inconclusive means mostly about -30% to -49%; further: on the % scale 0 is the no-effect control and ±100 the full control effect
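Secreted IL-1B measured by AlphaLISA bead assay after 16 h compound exposure of THP-1 cells; compounds (final up to 57.5 uM) added 1 h before LPS (250 ng/mL) and ATP (1.25 mM) stimulation; lower signal means less secretion.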
Active calls of the source: *; ? = inconclusive; · = no result shown; [ ] = remark or other dose. Compounds with a hit are over-represented: about 19% of the library has one in this group of screens. Unless noted, the call rests on the fitted dose curve; in most records, active means well fitted curve in the direction sought with a large enough effect; inconclusive means small, poorly fitted or top-dose-only effect, or another doubt; inactive means no such curve, though single readings can be large; an effect the other way counts as inactive or inconclusive.

SMILES	ASM inhibitor	DT40 TDP1 CPT	DT40 TDP1 no CPT	HepG2 tox	TGFb inhibitor	IL1B secr inh
CCn1cc(C2=NOC(C(=O)Nc3cccc(C(C)=O)c3)C2)c(C)n1 (configuration not stated)	-3%	16µM*	?	-12%	16%	-2
O=C(COc1ccc(C(=S)N2CCCC2)cc1)Nc1ccccc1C(F)(F)F	2%	?	-26%	-8%	15%	-15
O=C(CSc1cn(CC(=O)N2CCCCC2)c2ccccc12)NCc1ccccc1Cl	·	23µM*	?	1%	0%	·
O=C(N/N=C/c1ccc(O)c2ncccc12)c1cccc(Br)c1	-5%	3.7µM*	4.6µM*	-55%	13µM*	121
Cc1ccc(S(=O)(=O)CCC(=O)Nc2ccc(OC(F)(F)F)cc2)cc1	·	21µM*	?	2%	?	·
O=C(O)CSCc1nc2ccccc2[nH]1	2%	7%	-3%	-2%	-3%	18
CC(C)C(NC(=O)c1ccoc1)c1nnc2n1CCN(C(=O)/C=C/c1ccc(F)cc1)CC2 (configuration not stated)	·	1%	-21%	·	·	·
CC(C)COc1ccc(C(=O)N(Cc2ccc(N(C)C)cc2)Cc2ccco2)cc1	·	18µM*	15µM*	-40%	·	·
CCOC(=O)c1[nH]c(C)c(CCC(=O)Nc2cccc(C(F)(F)F)c2)c1C	·	?	?	-18%	-24%	·
CCc1ccc(Cc2cnc(NC(=O)c3ccc4c(c3)CC(c3ccccc3)OC4=O)s2)cc1 (configuration not stated)	·	?	18µM*	-1%	-3%	·
CC(C)OC(=O)CN1CCN(C2c3ccccc3-c3ccccc32)CC1	-1%	?	29µM*	-4%	?	5
O=C(CCCc1nc2ccccc2s1)N1CCN(c2ccccc2F)CC1	-5%	?	-14%	-21%	-20%	91
COc1ccc(NC(=O)CC2C(=O)N(c3ccc(F)cc3)C(=O)N2CCc2sccc2C)cc1 (configuration not stated)	·	?	?	-56%	?	·
CCCc1cc(=O)[nH]c(SCC(=O)NCC2COc3ccccc3O2)n1 (configuration not stated)	-1%	-21%	23%	-24%	-10%	28
O=C(Nc1ccncc1)C1CCN(S(=O)(=O)c2ccccc2)CC1	0%	?	?	-2%	-2%	30
Cc1ccc(S(=O)(=O)CCC(=O)Nc2nc(-c3ccccn3)cs2)cc1	-1%	6.5µM*	5.8µM*	-9%	-28%	8
CC1(C(=O)NS(=O)(=O)c2ccccc2Cl)CCN1C(=O)CCc1cccs1 (configuration not stated)	·	-5%	0%	15%	11%	8
CCn1c(O)c(N=NC(=O)C(O)c2ccccc2)c2ccccc21 (configuration not stated)	-1%	23µM*	21µM*	-15%	17%	-22
COc1cc2oc3ccccc3c2cc1N(CC(=O)N(C)C)S(=O)(=O)c1ccc(C)cc1	0%	-8%	-5%	7%	17%	9
COc1cccc2nc3c(C(=O)NCCN(C)C)cccc3cc12	14%	0.16µM*	0.18µM*	-5%	?	-97*
Cn1c(SCC(=O)N2c3ccccc3Sc3ccc(Cl)cc32)nnc1-c1ccco1	-6%	21µM*	?	6%	-13%	-13
Cc1nn(Cc2ccccc2Cl)c(C)c1NC(=O)c1nc2ncccn2n1	3%	13µM*	13µM*	8%	21%	9
CC(=O)c1ccc(S(=O)(=O)NC2CC(=O)N(c3ccc(C)c(C)c3)C2)cc1 (configuration not stated)	-1%	15µM*	15µM*	1%	0%	6
COc1ccccc1NC(=O)c1ccc2c(c1)N(CC(=O)NC(C)(C)C)C(=O)C(C)(C)O2	5%	18%	1%	3%	-1%	-3
COc1cc(C(=O)NCCCCc2ccccc2)cc(OC)c1OC	-4%	?	5.8µM*	3%	7%	-2
SMILES	ASM inhibitor	DT40 TDP1 CPT	DT40 TDP1 no CPT	HepG2 tox	TGFb inhibitor	IL1B secr inh
CC(C)CC(NC(=O)CCl)c1ccccc1 (configuration not stated)	5%	-27%	?	-3%	-3%	-6
O=P(CCCCCCCCCP(=O)(c1ccccc1)c1ccccc1)(c1ccccc1)c1ccccc1	-7%	7.3µM*	8.2µM*	-98%	?	-104*
CCNC(=S)Nc1ccc(OCc2nc3ccccc3s2)cc1	-6%	16µM*	23µM*	-9%	-34%	9
CC1CCCC(NC(=O)CNCc2ccccc2F)C1C (configuration not stated)	2%	-3%	?	-4%	-2%	9
COc1cccc(OC)c1NC(=O)Cn1nc(C)c2ccccc2c1=O	0%	?	?	16%	-1%	9
Cc1ccc(-c2nc3c(C)cccn3c2Nc2ccccc2C)s1	·	21µM*	?	-44%	?	·
COc1ccc(-c2cc(C(F)(F)F)nc(S(C)(=O)=O)n2)cc1	5%	2.6µM*	3.3µM*	-101%	3.5µM*	-102*
CCc1noc(C)c1C(=O)Nc1nc(-c2ccc(OC)c(OC)c2)cs1	·	?	?	-9%	-14%	?
CCOc1ccc(C(C)=O)cc1COC(=O)c1cc([N+](=O)[O-])ccc1N1CCOCC1	-7%	23µM*	?	1%	16%	14
CC(C)Oc1ccc(C(=O)Nc2cccc(S(=O)(=O)N3CCCC3)c2)cc1	-9%	29µM*	21µM*	15%	-5%	?
COc1ccccc1Nc1nc(-c2sc(NC(=O)c3ccco3)nc2C)cs1	-21%	16µM*	15µM*	-33%	1%	-12
O=C(CSc1nnc(COc2ccccc2)n1Cc1ccco1)NCc1ccco1	-8%	6%	-16%	-9%	-18%	0
CCOc1ccc(NS(=O)(=O)c2ccc3c4c(cccc24)C(=O)N3)cc1	·	16µM*	?	-41%	?	·
